From PubChem BioAssay
D1 potentiator: Potentiators of Human D1 Dopamine Receptor: qHTS. 360,000 tested, 0.036% active. potentiation, % at 10 µM. D(1A) dopamine receptor (Homo sapiens), P21728. HEK293 TREx D1 cells, calcium flux, dopamine EC20 potentiation; in the data active = potentiation above about 30%; note: 0% is about no effect
D1 antagonist: Antagonist of Human D 1 Dopamine Receptor: qHTS; HEK293 TREx D1 cells, calcium flux, dopamine EC80; stronger effect = lower value; 360,000 tested, 3.2% active; activity change, negative = inhibition, % at 10 µM; D(1A) dopamine receptor (Homo sapiens), P21728; in the data active = activity change below about -30%; note: % is set by controls: 0 for no effect and ±100 for the full control effect
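Using tetracycline-induced force-coupled D1 Hek293 cells and a calcium dye, signals were followed for 180 s after compound, then for 180 s after EC80 dopamine, to detect inhibitors.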
D1 agonist: Allosteric Agonists of the Human D1 Dopamine Receptor: qHTS | AID 504660, 2011 | 360,000 tested, 1% active | D(1A) dopamine receptor (Homo sapiens), P21728 | HEK293 T-REx D1 cells, calcium flux, agonist mode | activation, % at 2 µM; note: 0% is about no effect
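Tetracycline-induced HEK293 TREx D1 cells, force-coupled to calcium signalling, were dye-loaded with a no-wash calcium kit. Compound was pin-added after a 10 s baseline. Fluorescence was read kinetically at 1 cycle/s for 180 s, with calcium rises flagged as agonism.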
TRHR ag: qHTS for Small Molecule Agonists and Allosteric Enhancers of Human TRH Receptor: Primary Screen for Agonists; 360,000 tested, 0.18% active; Thyrotropin-releasing hormone receptor (Homo sapiens), P34981; TRHR cells, calcium flux fluo-8, FDSS agonist mode; activation, % at 2 µM; note: 0% is about no effect
Target sequence (P34981 whole entry, looked up): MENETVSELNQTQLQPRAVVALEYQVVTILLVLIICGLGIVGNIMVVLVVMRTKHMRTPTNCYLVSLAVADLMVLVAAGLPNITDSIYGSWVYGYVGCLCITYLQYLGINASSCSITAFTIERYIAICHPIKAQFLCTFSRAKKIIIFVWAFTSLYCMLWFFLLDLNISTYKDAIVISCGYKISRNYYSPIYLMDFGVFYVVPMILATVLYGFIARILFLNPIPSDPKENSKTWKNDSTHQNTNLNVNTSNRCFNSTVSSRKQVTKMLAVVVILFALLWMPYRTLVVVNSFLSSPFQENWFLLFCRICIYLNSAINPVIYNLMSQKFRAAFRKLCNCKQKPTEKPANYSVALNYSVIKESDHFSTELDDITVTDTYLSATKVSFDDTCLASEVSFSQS
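TRHR-expressing cells, plated overnight in medium with 10% serum, were loaded with fluo-8 calcium dye at room temperature. After a 10 s baseline, library compound was pin-added and calcium release was recorded kinetically (ex 480/em 530) as agonist response.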
TRHR PAM: qHTS for Small Molecule Agonists and Allosteric Enhancers of Human TRH Receptor: Primary Screen for Enhancers; Thyrotropin-releasing hormone receptor (Homo sapiens), P34981; TRHR cells, fluo-8 calcium fluorescence, EC20 TRH enhancement; enhancement, % at 2 µM; 360,000 tested, 0.66% active; AID 493056, 2011; in the data active = enhancement above about 30%; note: 0% is about no effect
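Enhancer read-out: after compound pinning and an initial kinetic agonist-mode read, an EC20 of TRH (10 nM final) was injected and fluo-8 calcium signal (Ex 480/Em 530) followed at 1 s/cycle for 100 cycles in TRHR-expressing cells.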
* marks the source's active call; other numbers are inactive results. An excerpt weighted towards active compounds, which were near 4.6% of everything screened. Cut-off read from the data, not from the text of the source, unless noted: active = activation above about 30%; inactive = the rest.

Results for Cc1ccccc1-n1nnnc1SCC(=O)Nc1ccc(N2CCN(C)CC2)cc1 ?
D1 potentiator: -13.4; D1 antagonist: -77.0*; D1 agonist: 13.7; TRHR ag: -0.1; TRHR PAM: 3.4

Results for Cc1ccccc1-n1c(C)nnc1SCc1nc2ccccc2s1 ?
D1 potentiator: -3.8; D1 antagonist: -3.6; D1 agonist: 1.5; TRHR ag: -0.3; TRHR PAM: -3.4

Results for Cc1ccc(N2C(=O)C3C(C(=O)c4ccccc4)=NN(c4ccccc4)C3C2=O)cc1 (stereo unspecified) ?
D1 potentiator: -6.2; D1 antagonist: -10.6; D1 agonist: 117.2*; TRHR ag: -1.0; TRHR PAM: -0.6

What do the screens show for `CCOc1ccccc1CNc1ncnc2ccc(-c3c(C)noc3C)cc12`?
D1 potentiator: 5.9; D1 antagonist: -1.7; D1 agonist: 2.8; TRHR ag: 0.5; TRHR PAM: 21.7

How did COc1ccccc1Cn1c(=S)[nH]c2cc(C(=O)NC(C)C)ccc2c1=O do in these assays?
D1 potentiator: -2.5; D1 antagonist: -15.9; D1 agonist: 3.0; TRHR ag: 2.3; TRHR PAM: 4.3

What do the screens show for `O=C(c1c(Cl)nc2sccn12)N(C(=O)c1c(Cl)nc2sccn12)c1ccc(Cl)cn1`?
D1 potentiator: -0.4; D1 antagonist: 15.5; D1 agonist: 13.6; TRHR ag: 0.5; TRHR PAM: -2.8

Results for O=C(NCCc1ccc(Cl)cc1)c1ccc(CS(=O)Cc2ccccc2Cl)o1 (stereo unspecified) ?
D1 potentiator: 0.2; D1 antagonist: -14.6; D1 agonist: 6.5; TRHR ag: -0.3; TRHR PAM: -1.3

What do the screens show for `C=CCc1ccc(OCC(O)CN2CCCCC2)c(OC)c1` (stereo unspecified)?
D1 potentiator: -6.6; D1 antagonist: -6.0; D1 agonist: 2.1; TRHR ag: -0.1; TRHR PAM: -0.2

Results for CCOc1ccc(CN2CCC(Cc3ccccc3)CC2)cc1 ?
D1 potentiator: -1.8; D1 antagonist: -31.0*; D1 agonist: 5.9; TRHR ag: 0.0; TRHR PAM: -3.3

What do the screens show for `COc1cccc(CNC(=O)CCNC(=O)C2CCN(S(=O)(=O)c3ccc(F)cc3)CC2)c1`?
D1 potentiator: -5.3; D1 antagonist: -9.7; D1 agonist: 4.7; TRHR ag: -0.4; TRHR PAM: -7.4

What do the screens show for `COc1ccc(-c2onc(C)c2C)cc1S(=O)(=O)N(C)Cc1ccco1`?
D1 potentiator: -6.0; D1 antagonist: -19.7; D1 agonist: 5.7; TRHR ag: 0.1; TRHR PAM: -3.6

Results for O=C(COC(=O)c1cccc2c1C(=O)c1ccccc1C2=O)NC1CCCCC1 ?
D1 potentiator: 3.4; D1 antagonist: -77.8*; D1 agonist: 6.7; TRHR ag: 0.5; TRHR PAM: 4.3

What do the screens show for `Cc1cc(OCC(=O)NC(C)C)cc(C)c1Cl`?
D1 potentiator: -4.6; D1 antagonist: -31.5*; D1 agonist: 6.1; TRHR ag: -1.1; TRHR PAM: 0.3

How did COc1ccc(CCNC(=O)c2ccc(Cn3c(SCc4ccccc4)nc4cccnc43)cc2)cc1 do in these assays?
D1 potentiator: -4.2; D1 antagonist: -25.0; D1 agonist: 10.7; TRHR ag: 0.5; TRHR PAM: -2.3

What do the screens show for `O=C(Nc1ccc2c(c1)C(=O)NC2=O)c1cc(Cl)ccc1Cl`?
D1 potentiator: -5.5; D1 antagonist: -31.0*; D1 agonist: 0.6; TRHR ag: -1.9; TRHR PAM: 2.6

Results for Cc1csc(SCC(=O)N(C)c2c(N)n(Cc3ccccc3)c(=O)[nH]c2=O)n1 ?
D1 potentiator: 0.9; D1 antagonist: -9.4; D1 agonist: 3.1; TRHR ag: 0.1; TRHR PAM: 3.9

Results for Clc1ccc2c(c1)C(N1CCNCC1)=Nc1ccccc1O2 ?
D1 potentiator: -5.8; D1 antagonist: -71.2*; D1 agonist: 19.8; TRHR ag: 0.5; TRHR PAM: 8.4

What do the screens show for `O=C(c1ccoc1)N1CCCC(N2CCN(c3cccc(Cl)c3)CC2)C1` (stereo unspecified)?
D1 potentiator: -5.2; D1 antagonist: -46.1*; D1 agonist: 4.0; TRHR ag: -0.5; TRHR PAM: -8.0

Results for O=C(NC(CC(=O)N1CCCC(C(F)(F)F)C1)c1ccccc1)c1ccccc1Cl (stereo unspecified) ?
D1 potentiator: -6.3; D1 antagonist: -2.9; D1 agonist: 0.6; TRHR ag: 2.5; TRHR PAM: 32.7*
